Article PMC5540273 (PLoS ONE, 2017)

Experiments:
Details in all cases: concentration: 1 μM, replicates: in singlicate; n = 1
CSNK1G1 = system: CSNK1G1
CSNK1G2 = system: CSNK1G2
CSNK1G3 = system: CSNK1G3
CSNK2A1 = system: CSNK2A1
CSNK2A2 = system: CSNK2A2
CTK = system: T1, CTK
T1 construct: gene MATK

DAPK1 = system: DAPK1
DAPK2 = system: DAPK2
DAPK3 = system: DAPK3
DCAMKL1 = system: T2, DCAMKL1
T2 construct: gene DCLK1
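Note: KINOMEscan kinase panel screen.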

Row | Structure (SMILES) | %Inh (CSNK1G1) | %Inh (CSNK1G2) | %Inh (CSNK1G3) | %Inh (CSNK2A1) | %Inh (CSNK2A2) | %Inh (CTK) | %Inh (DAPK1) | %Inh (DAPK2) | %Inh (DAPK3) | %Inh (DCAMKL1)
1 | CC(C)(C)c1ccc2nccc(Nc3cccc(O)c3)c2c1 [GW856795] | 36% | 0% | 0% | 0% | 0% | 0% | 16% | 0% | 0% | 14%
2 | Nc1n[nH]c2cnc(-c3ccccc3)cc12 [SB-642124] | 4% | 0% | 3% | 21% | 27% | 0% | 24% | 0% | 27% | 13%
3 | Cc1cccc(Nc2nc(N[C@H]3CCNC3)ncc2C(N)=O)c1.Cl [GSK2197149] | 14% | 11% | 15% | 52% | 0% | 13% | 69% | 51% | 22% | 16%
4 | CN(C)Cc1ccc(-c2ccc3c(Nc4ccc(Oc5ccccn5)cc4)ccnc3c2)o1 [GW567148] | 0% | 0% | 0% | 0% | 0% | 16% | 0% | 0% | 0% | 14%
5 | Cn1cc(-c2ccc3c(c2)CCN3C(=O)Cc2cccc(F)c2)c2c(N)ncnc21 [GSK2603358] | 28% | 0% | 38% | 0% | 0% | 0% | 0% | 0% | 12% | 14%
6 | O=C(Nc1ccccc1F)NC1CCN(c2ccnc(Nc3ccc(F)cc3)n2)CC1 [GSK1379800] | 3% | 0% | 12% | 0% | 0% | 0% | 0% | 0% | 20% | 0%
7 | Cc1ccc(C(=O)N2CC[C@@H](O)C2)cc1-n1c(C)cc(OCc2ccc(F)cc2F)c(Br)c1=O | 0% | 0% | 0% | 0% | 0% | 0% | 3% | 0% | 7% | 40%
8 | C[C@@H]1CC[C@@H](C(=O)Nc2ccccc2)CN1c1cc(-c2ccc3c(N)n[nH]c3c2)nc(N)n1 [GSK2286062] | 13% | 8% | 14% | 54% | 7% | 0% | 0% | 23% | 20% | 7%
9 | Cc1ccc(F)c(C(=O)Nc2cccc(-c3nn4ccccc4c3-c3ccnc(Nc4cccc(F)c4)n3)c2)c1F [GSK361061] | 10% | 12% | 27% | 20% | 10% | 27% | 0% | 10% | 14% | 0%
10 | C[C@@H](Oc1cc(-n2cnc3cc(-c4ccnc(NCCS(C)(=O)=O)c4)ccc32)sc1C(N)=O)c1ccccc1Cl [GSK907232] | 13% | 0% | 14% | 16% | 37% | 5% | 64% | 12% | 17% | 26%
11 | Cc1ccc(C(=O)Nc2ccc(Nc3ccnc4cc(-c5nccs5)ccc34)cc2O)cc1.Cl [GW494702] | 0% | 0% | 4% | 0% | 100% | 8% | 0% | 0% | 10% | 0%
12 | COc1cccc(NC(=O)NC2CCN(c3ccnc(Nc4cc(OC)c(OC)c(OC)c4)n3)C2)c1 (stereo not shown) [GSK1379763] | 0% | 0% | 14% | 12% | 7% | 0% | 5% | 0% | 17% | 0%
13 | CN(C)S(=O)(=O)c1cc(-c2ccc3nccc(-c4cccc(S(N)(=O)=O)c4)c3c2)cnc1N [GSK1669921] | 22% | 0% | 33% | 11% | 4% | 12% | 0% | 8% | 3% | 28%
14 | Cl.c1ccc(-c2ccc3c(Nc4ccc5[nH]ncc5c4)ccnc3c2)nc1 [GW440137] | 0% | 17% | 30% | 0% | 8% | 0% | 15% | 0% | 23% | 12%
15 | Nc1ncnc2c1nc(-c1ccccc1)n2-c1ccccc1 [SKF-97293] | 4% | 14% | 7% | 0% | 13% | 42% | 0% | 0% | 17% | 0%
16 | NCCCC(NC(=O)c1cc(Br)c(-c2ccnc3[nH]ccc23)s1)c1ccccc1.O=C(O)C(F)(F)F.O=C(O)C(F)(F)F (stereo not shown) [GSK1287544] | 57% | 97.2% | 94.8% | 27% | 20% | 0% | 0% | 0% | 0% | 8%
17 | Cc1cccc(NC(=O)Nc2ccc(Oc3ncnc4ccn(C)c34)cc2)c1 | 0% | 10% | 5% | 0% | 0% | 0% | 0% | 0% | 0% | 45%
18 | Cn1cc(-c2ccc3c(c2)CCN3C(=O)Cc2cccc(Cl)c2)c2c(N)ncnc21 [GSK2606590] | 31% | 0% | 29% | 8% | 30% | 0% | 1% | 5% | 0% | 12%
19 | Cc1ccc(S(=O)(=O)Nc2ccc(Nc3nccc(Nc4cccc5[nH]ncc45)n3)cc2)cc1 [GSK581271] | 0% | 0% | 7% | 0% | 0% | 0% | 0% | 0% | 5% | 12%
20 | Cn1cc(-c2[nH]c3cc(NC(=O)[C@H](N)C4CCCCC4)cc4c3c2C=NNC4=O)cn1 | 0% | 0% | 2% | 68% | 77% | 0% | 99.8% | 98.7% | 99.7% | 46%
21 | Cc1ccc(C)c(NC(=O)NC2CCN(c3ccnc(Nc4ccc(F)cc4)n3)C2)c1 (stereo not shown) [GSK1379720] | 0% | 15% | 12% | 0% | 0% | 0% | 0% | 0% | 0% | 6%
22 | CCc1ccc(-c2ccc3c(c2)-c2c(cnn2C)S(=O)(=O)N3C)cc1 | 0% | 2% | 0% | 0% | 10% | 26% | 1% | 0% | 5% | 0%
